Results published in a collection of fitness landscapes (doi:10.1016/j.celrep.2020.107928).
Whole data set: some 81,000 sequences, median “one-hybrid fitness for binding NBS DNA” near -0.1, cut for the highest 2% near 0.36. Many of the other results were omitted from the sample, so the highest values are more common in it than they were.

B1: Caulobacter ParB omega fusion; a variant is named by its letters at X, in order, B8GW30 (parent)
chain: MESVVVGEPGMSEGRRGLGRGLSALLGEVDAAPAQAPGEQLGGSREAPIEILQRNPDQPRRTFREEDLEDLSNSIREKGVLQPILVRPSPDTAGEYQIVAGERAWRAAQRAGLKTVPIMVRELDDLAVLEIGIIENVQRADLNVLEEALSYKVLMEKFERTQENIAQTIGKSXSHVANXMRLLXLPDEVQSYLVSGELTAXHARAIAAAADPVALAKQIIEGGLSVRETEALARKAPNLSAGKSKGGRPPRVKDTDTQALESDLSSVLGLDVSIDHRGSTGTLTITYATLEQLDDLCNRLTRGI

Variants of: B1
Test: one-hybrid fitness for binding NBS DNA (the Noc-binding site; scaled: cognate 1, non-cognate 0); higher = stronger binding
Conditions: with NBS DNA site
Procedure, shortened: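 Caulobacter ParB libraries with four specificity codons randomised were screened by bacterial one-hybrid selection in the E. coli USO strain, using a HIS3 reporter whose site lies 19 bp from the promoter. Selection ran for 48 hours at 37°C on M9 lacking histidine, with 0.1 mM IPTG and 5 mM 3-AT. Plasmids were Illumina-sequenced before and after selection, three replicate libraries were pooled, and variants with under 10 reads were dropped. Fitness is the log change in each variant's read ratio to wild type, rescaled against the cognate and non-cognate sites.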

Variant	one-hybrid fitness for binding NBS DNA
NDTS	≤ 0.2
HEHG	≤ 0.2
WING	≤ 0.2
QIWR	0.304
QTWR	0.529
QSWR	0.365
QMWS	0.261
QRWR	0.796
QRWD	≤ 0.2
QTWC	≤ 0.2
QMWD	≤ 0.2
QMWR	0.403
QLWR	0.319
QTWK	≤ 0.2
RLIM	≤ 0.2
HKDT	≤ 0.2
CTPT	≤ 0.2
QQGL	≤ 0.2
TSVS	≤ 0.2
LDTG	≤ 0.2
DILR	≤ 0.2
RKCV	≤ 0.2
QAWY	≤ 0.2
QKWF	≤ 0.2

Variant	one-hybrid fitness for binding NBS DNA
QCWR	0.49
QKWR	0.462
QKWY	≤ 0.2
QAWR	0.348
QKWD	0.405
QPWR	≤ 0.2
QKWM	≤ 0.2
QKWS	0.33
RLLS	0.266
SITS	≤ 0.2
LTLV	≤ 0.2
SPPA	≤ 0.2
RRRH	0.808
RCRH	0.46
RRRE	0.219
RSRH	0.335
RRYH	0.436
RRPH	0.294
RREH	0.296
RPRH	≤ 0.2
RRRL	0.25
SHTT	≤ 0.2
VASP	≤ 0.2
SECF	≤ 0.2

Variant	one-hybrid fitness for binding NBS DNA
NISL	≤ 0.2
QYDC	≤ 0.2
QYKC	0.371
QYNC	≤ 0.2
QYYC	≤ 0.2
QYRC	0.38
QYVC	≤ 0.2
MESV	≤ 0.2
SGNS	≤ 0.2
GITD	≤ 0.2
RVSA	≤ 0.2
RLGC	≤ 0.2
RMCL	≤ 0.2
RMCF	≤ 0.2
RLLT	0.337
RLCP	≤ 0.2
RLCH	≤ 0.2
RLYT	0.391
RLPT	≤ 0.2
RLGM	≤ 0.2
RLGT	0.389
RLCT	0.396
RMCT	0.366
APPM	≤ 0.2

Variant	one-hybrid fitness for binding NBS DNA
YKNV	≤ 0.2
MWIF	≤ 0.2
QMEK	≤ 0.2
LNIR	≤ 0.2
FVCG	≤ 0.2
LKHR	≤ 0.2
RTCK	≤ 0.2
RTCC	≤ 0.2
RLWT	0.23
RTCT	0.531
RLST	0.46
RLHT	0.437
RLSH	≤ 0.2
RLSP	≤ 0.2
RLRT	0.657
RLHN	≤ 0.2
RLHY	≤ 0.2
RLIT	0.23
FWLT	≤ 0.2
PFLT	≤ 0.2
THKK	≤ 0.2
QSNE	≤ 0.2
SMHG	≤ 0.2
TFYD	≤ 0.2

Variant	one-hybrid fitness for binding NBS DNA
RCCT	0.39
RLNH	0.201
RLQN	≤ 0.2
RLDT	≤ 0.2
RLKP	≤ 0.2
RLQD	≤ 0.2
RPCT	≤ 0.2
RLVT	0.236
RLKT	0.644
RSCT	0.281
RLQT	0.462
RLNT	0.528
KERP	≤ 0.2
SPFL	≤ 0.2
PQIR	≤ 0.2
QSHW	≤ 0.2
AERM	≤ 0.2
QAMH	0.219
QAMN	≤ 0.2
QTMR	0.656
EMMS	≤ 0.2
QSMR	0.456
QSMN	≤ 0.2
QSMH	≤ 0.2

Variant	one-hybrid fitness for binding NBS DNA
EMMK	0.405
QAMR	0.45
EMMN	≤ 0.2
QTMY	0.232
QTMC	≤ 0.2
LIRV	≤ 0.2
RMDQ	≤ 0.2
VSTS	≤ 0.2
CNRT	≤ 0.2
IWRR	≤ 0.2
PMRP	≤ 0.2
TVTG	≤ 0.2
HFAM	≤ 0.2
DPVR	≤ 0.2
CHNI	≤ 0.2
QRMF	0.25
QMMD	≤ 0.2
QKMR	0.51
QRMM	0.334
QKMK	≤ 0.2
QRMR	0.971
QKMC	≤ 0.2
QPMR	≤ 0.2
QMMR	0.523

Variant	one-hybrid fitness for binding NBS DNA
QCMR	0.589
QMML	≤ 0.2
QIMR	0.348
TRYK	≤ 0.2
DMET	≤ 0.2
PFSA	≤ 0.2
KETI	≤ 0.2
TMKT	≤ 0.2
FTAV	≤ 0.2
TYAQ	≤ 0.2
DFDS	≤ 0.2
QHMH	≤ 0.2
QLMD	≤ 0.2
QHMD	≤ 0.2
QHMR	0.512
QLMR	0.437
QLMP	≤ 0.2
PNHV	≤ 0.2
LLMW	≤ 0.2
LSGP	≤ 0.2
QVTR	0.38
QITR	0.417
QITP	≤ 0.2
QMTR	0.568

Variant	one-hybrid fitness for binding NBS DNA
QMTP	≤ 0.2
QATP	≤ 0.2
QATR	0.507
QMTN	≤ 0.2
QVTS	0.257
QVTD	≤ 0.2
QITH	≤ 0.2
QATN	≤ 0.2
AEVC	≤ 0.2
LDTD	≤ 0.2
DQQR	≤ 0.2
PSGT	≤ 0.2
DSIE	≤ 0.2
WSFT	≤ 0.2
GPRS	≤ 0.2
PFKM	≤ 0.2
QQPY	≤ 0.2
QHTH	≤ 0.2
QTTF	≤ 0.2
QTTR	0.794
QKTH	0.241
QTTQ	0.242
QHTD	≤ 0.2
QKTK	≤ 0.2

Variant	one-hybrid fitness for binding NBS DNA
QKTR	0.646
QSTD	≤ 0.2
QHTR	0.527
QSTR	0.531
QSTP	≤ 0.2
HRSV	≤ 0.2
ENSS	≤ 0.2
DMPS	≤ 0.2
GDPL	≤ 0.2
ACNS	≤ 0.2
TMDS	≤ 0.2
PAFY	≤ 0.2
QPEV	≤ 0.2
IHVS	≤ 0.2
GGTE	≤ 0.2
HVRY	≤ 0.2
QLTR	0.487
QLTD	≤ 0.2
QRTR	1.01
NRTR	≤ 0.2
QLTN	≤ 0.2
QCTR	0.637
DRTR	≤ 0.2
QPTR	≤ 0.2

Variant	one-hybrid fitness for binding NBS DNA
QNTR	0.223
PNSR	≤ 0.2
QDFN	≤ 0.2
VVTR	≤ 0.2
ASAC	≤ 0.2
AKMS	≤ 0.2
VYSF	≤ 0.2
GLYG	≤ 0.2
HCDP	≤ 0.2
RLNN	≤ 0.2
RLWR	0.248
RLSK	≤ 0.2
RLYR	0.385
RLGH	≤ 0.2
RLGN	≤ 0.2
RLGR	0.443
RLSR	0.43
RLSC	≤ 0.2
RLPR	≤ 0.2
RLDR	≤ 0.2
RLNR	0.526
PRNP	≤ 0.2
HRFS	≤ 0.2
YKLT	≤ 0.2

Variant	one-hybrid fitness for binding NBS DNA
CNVC	≤ 0.2
CNLW	≤ 0.2
RLQY	≤ 0.2
RLIR	0.21
RLCN	≤ 0.2
RLRR	0.673
RLCR	0.412
RLLR	0.32
RLCS	0.334
RLHD	≤ 0.2
RLHM	≤ 0.2
RLQR	0.43
RLQQ	≤ 0.2
RLHR	0.491
HQQG	≤ 0.2
GCLR	≤ 0.2
YYLT	≤ 0.2
TQHV	≤ 0.2
RMVQ	≤ 0.2
WTKW	≤ 0.2
SRPI	≤ 0.2
QCRF	0.423
QRDF	≤ 0.2
QTRF	0.446

Variant	one-hybrid fitness for binding NBS DNA
QRYF	0.227
QPRF	≤ 0.2
QTDF	≤ 0.2
QTYF	≤ 0.2
QRRF	0.418
QSRF	0.265
NNNK	≤ 0.2
WGNT	≤ 0.2
AIMG	≤ 0.2
NWSC	≤ 0.2
HMTV	≤ 0.2
SYSV	≤ 0.2
RCDA	≤ 0.2
RRNA	0.679
RCNA	0.298
RSDA	≤ 0.2
RPNA	≤ 0.2
RRDA	0.463
VHDS	≤ 0.2
RQYA	≤ 0.2
PMCY	≤ 0.2
RICN	≤ 0.2
RSCH	≤ 0.2
RHCH	≤ 0.2

Variant	one-hybrid fitness for binding NBS DNA
RFCR	≤ 0.2
RHCR	0.37
RSCR	0.38
RHCP	≤ 0.2
RPCR	≤ 0.2
RICH	≤ 0.2
RSCN	≤ 0.2
RICR	0.369
RCCR	0.45
TYVA	≤ 0.2
SMNL	≤ 0.2
VKSS	≤ 0.2
NEES	≤ 0.2
WCYR	≤ 0.2
AMGT	≤ 0.2
RKCD	≤ 0.2
RKCR	0.552
RKCH	≤ 0.2
